# Screening data from PubChem BioAssay.
# This is a sample that favours compounds with a hit; in the whole collection about 10% have one here.
# 3T3 cytotox = kills NIH 3T3 cells; NIH 3T3 viability, CellTiter-Glo ATP luminescence, 48-72 h; actives 4.3% (n = 94,000); Potency, µM (top dose mostly 96.7 µM), for inactives: at the highest dose activity change, negative = cytotoxicity, most hits filed as inhibitors; further: nearly all actives have a fitted effect of over 55% in size
#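 Cytotoxicity was measured by CellTiter-Glo ATP luminescence after 48 or 72 h compound exposure at 37 °C. Mouse NIH 3T3 fibroblasts were seeded at 400 cells/well and dosed by 23 nL pin transfer.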
# HEK293 tox = kills HEK 293 cells; HEK 293 viability, ATP luminescence (CellTiter-Glo), 48-72 h; Potency, µM (doses to about 115 µM), inactives show top-dose activity change, negative = cytotoxicity, actives largely listed as inhibitors; actives 6.6% (n = 94,000); AID 1345083; further: nearly all actives have a fitted effect of over 60% in size
#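 250 HEK 293 cells/well; compound by pintool; incubated 48 or 72 hr at 37 degree Celsius; CellTiter-Glo added, 10 min RT, luminescence imaged.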
# NPR1 antag = human Npr1 receptor antagonism; HEK293 hNpr1 GloSensor cGMP, ANP-stimulated luminescence; Potency, µM (series often up to 46.3 µM), inactives show at the highest dose activity change, negative = inhibition, hits mostly inhibitors; actives 1.6% (n = 76,000); AID 1347048; calls by dose curve; further: nearly all actives have a fitted effect of over 60% in size
# Target sequence (P16066 whole entry, looked up): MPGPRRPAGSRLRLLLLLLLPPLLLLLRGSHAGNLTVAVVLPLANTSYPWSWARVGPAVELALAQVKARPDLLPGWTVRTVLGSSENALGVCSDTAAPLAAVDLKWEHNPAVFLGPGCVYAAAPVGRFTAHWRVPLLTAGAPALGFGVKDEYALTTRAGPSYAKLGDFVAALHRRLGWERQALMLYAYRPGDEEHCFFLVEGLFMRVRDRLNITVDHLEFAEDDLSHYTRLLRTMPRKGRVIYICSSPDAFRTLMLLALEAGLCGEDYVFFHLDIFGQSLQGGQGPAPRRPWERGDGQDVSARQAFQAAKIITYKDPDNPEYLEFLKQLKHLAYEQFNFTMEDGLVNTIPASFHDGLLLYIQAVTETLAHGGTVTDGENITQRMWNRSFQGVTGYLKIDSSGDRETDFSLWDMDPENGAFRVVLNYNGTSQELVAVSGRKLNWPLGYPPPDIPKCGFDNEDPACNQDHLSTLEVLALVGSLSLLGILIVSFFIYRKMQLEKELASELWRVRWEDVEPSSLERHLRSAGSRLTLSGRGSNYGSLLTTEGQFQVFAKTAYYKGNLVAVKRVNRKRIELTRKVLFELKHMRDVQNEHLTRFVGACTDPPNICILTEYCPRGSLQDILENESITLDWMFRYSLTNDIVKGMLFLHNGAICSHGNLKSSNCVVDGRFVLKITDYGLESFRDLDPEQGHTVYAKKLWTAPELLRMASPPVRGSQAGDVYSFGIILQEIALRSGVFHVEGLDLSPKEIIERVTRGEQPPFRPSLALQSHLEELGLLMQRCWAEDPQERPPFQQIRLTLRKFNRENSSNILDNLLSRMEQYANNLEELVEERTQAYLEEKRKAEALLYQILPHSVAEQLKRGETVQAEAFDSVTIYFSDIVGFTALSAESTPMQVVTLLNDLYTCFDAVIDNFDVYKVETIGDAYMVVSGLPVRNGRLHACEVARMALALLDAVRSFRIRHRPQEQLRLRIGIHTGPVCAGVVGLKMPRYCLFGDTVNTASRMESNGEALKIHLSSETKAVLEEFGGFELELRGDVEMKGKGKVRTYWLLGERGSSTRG
#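 HEK293 cells stably expressing human Npr1 and cGMP GloSensor pGS-40F, loaded 2 h with 2% GloSensor reagent, given compound 30 min at room temperature. Luminescence read before and 20 min after 0.1 nM hNppA.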
# Luciferase inh = Photinus pyralis luciferase inhibition; P08659; Potency, µM (doses to about 115 µM), usual class: inhibitors; actives 2.5% (n = 76,000); purified P. pyralis luciferase, luminescence, biochemical; further: nearly all actives have a fitted effect of over 65% in size
#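 Purified 10nM P. pyralis luciferase with 10uM D-luciferin and 10uM ATP in 50mM Tris acetate pH 7.5, 10mM Mg acetate, 0.01% Tween-20, 0.05% BSA. qHTS titration; luminescence read by CCD imager.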
# GPT2 inhibitor = GPT2 alanine aminotransferase inhibition; Q8TD30; Recombinant GPT2, coupled pyruvate oxidase/HRP Amplex Red fluorescence; Potency, µM (highest dose often 57.7 µM), without a hit: at the highest dose activity change, negative = inhibition, most hits filed as inhibitors; actives 0.25% (n = 100,000); AID 1671188; further: nearly all actives have a fitted effect of over 60% in size
#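 Fluorescence read-out: pyruvate from GPT2 turnover coupled to pyruvate oxidase, HRP and Amplex Red (0.2mM ThPP, 0.2U/mL PO and HRP, 50uM Amplex final). Substrates 250uM a-KG, 2mM L-alanine; enzyme 10ng/uL; 30 min RT.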
# * marks the source's active call; other numbers are inactive results; i = inactive; ? = inconclusive; · = not tested or not shown; ! = not confirmed by another sample; [ ] = another dose, or the depositor's remark. Unless noted, the call rests on the fitted dose curve; in most records, active means well fitted curve in the direction sought with a large enough effect; inconclusive means small, poorly fitted or top-dose-only effect, or another doubt; inactive means no such curve, though single readings can be large; an effect the other way counts as inactive or inconclusive. On the % scale 0 is the no-effect control and ±100 the full control effect; potency means the concentration at half of the fitted maximal effect.
SMILES,3T3 cytotox,HEK293 tox,NPR1 antag,Luciferase inh,GPT2 inhibitor
Cc1ccc(C)c(-n2nc(-c3c(C)nc4scc(CC(=O)NCc5ccco5)n4c3=O)cc2C)c1,?,35.5µM*,-18.5%,i,i
Cc1nn(C)c(C)c1S(=O)(=O)N1CC[C@@H]2COCCN(C)[C@@H]2C1,-18.4%,-6.9%,·,·,i
O=c1cc(O)cc(/C=C/c2ccc(O)c(O)c2)o1,·,·,·,·,6.31µM*
CS(=O)(=O)c1ccc(CN2CCC[C@H]2c2nc(-c3ccnc(N4CCOCC4)c3)no2)cc1,-1.4%,i,1.3%,i,i
Cc1cnc(C)n1C1CCN(S(=O)(=O)c2ccccc2)CC1,?,?,-27.6%,i,-15.9%
COc1ccc(-c2noc([C@@H]3CCCN3Cc3ccccc3OC)n2)cn1,?,?,-3.1%[70.6 µM],i,-5.8%[88.5 µM]
O=C(NC1CCN(c2cc(-c3ccc(Cl)cc3)[nH]n2)C1)c1ccccc1 (centres undefined),?,?,-8.1%,i,?
CCOc1ccccc1C(=O)NC1CCN(c2cc(-c3ccc(Cl)cc3)[nH]n2)C1 (centres undefined),?,35.5µM*,-22.7%,i,?
COCCCNc1nc2c([S+](=O)([O-])c3cc(OC)ccc3OC)nnn2c2ccccc12,-74.3%,?,·,·,-1.8%
CN1CCN(c2ccc(-c3noc([C@@H]4CCCN4Cc4ccccc4)n3)cn2)CC1,100µM*,70.8µM*,1.6%[70.6 µM],i,-3.5%[88.5 µM]
CN1C[C@@H](NC(=O)Nc2ccccc2)C[C@H]1c1nc(-c2ccc(Cl)cc2)no1,?,?,?,35.5µM*,-10.8%[88.5 µM]
CCNc1ncc(C(=O)NC(C)c2cnn(-c3ccccc3C)c2C)cn1 (centres undefined),-19.7%,-18.1%,-24.4%,i,4.4%
CN(C)CCCN(C)c1nccc(C2(c3ccccc3Cl)CCNCC2)n1,?,?,1.5%,i,0.4%
COC(=O)COc1cccn2c(=O)c(-c3cc(C)n(-c4ccc(Cl)c(Cl)c4)n3)c(C)nc12,-9.3%,-1.0%,-11.2%,i,i
COC(=O)CNC(=O)c1cc(-c2cccc(C(F)(F)F)c2)nc2c1cnn2C,?,-22.2%,·,·,·
COc1ccc(-c2[nH]nc3ncc(-c4cccc(F)c4)nc23)c(C)c1,?,?,0.6%[70.6 µM],i,-12.5%[88.5 µM]
CC1(C(=O)NCc2cccnc2)CCc2cnc(NCc3ccccc3)nc21 (centres undefined),35.5µM*,-25.9%[172 µM],-2.5%[70.6 µM],i,0.5%[88.5 µM]
COCC(=O)NC[C@@H]1C=C(C)[C@H](Cc2nc3ccc(C)cc3[nH]2)C[C@H]1C(C)C,50.1µM*,?,-21.9%[70.6 µM],i,?
COC(=O)c1ccc2nc(C[C@@H]3C[C@@H](C(C)C)[C@H](CNS(=O)(=O)c4ccccc4)C=C3C)[nH]c2c1,31.6µM*,28.2µM*,-5.6%,i,-9.7%
CC(C)(C)C1CCC2(CC1)NC(=O)N(CC(=O)Nc1ccc(F)cc1F)C2=O (centres undefined),-41.8%,?,-7.5%,i,?
COCC1CN(C2CCC2)CC12CCN(C(=O)Cc1ccccc1F)CC2 (centres undefined),?,50.1µM*,-14.7%,i,-0.4%
O=c1[nH]c(C2CCCN(Cc3ccccc3)C2)nc2ccc(F)cc12 (centres undefined),28.2µM*!,50.1µM*!,-12.2%[70.6 µM],i,-12.8%[88.5 µM]
COc1ccc(C(=O)N2CCN(c3nc4ncccc4o3)CC2)cc1,-14.9%[138 µM],i,0.3%[70.6 µM],i,-1.6%[88.5 µM]
COc1ccc(OCC2CC3(CCCCC3)CN2C(=O)Cc2cccc(F)c2)cc1 (centres undefined),39.8µM*,39.8µM*,·,·,-4.0%
CC(=O)N(C1CCOCC1)C1CCN(S(=O)(=O)c2ccc(F)c(F)c2)CC1,-25.3%,-2.2%,·,·,-5.7%
O=C(CCc1nc2ccccc2[nH]1)N1CCCC(Cc2noc(-c3ccccc3)n2)C1 (centres undefined),?,22.4µM*,?,i,?
COc1cccc(C(=O)Nc2ccc3c(N4CCOCC4)ncnc3c2)c1,-59.4%,-76.7%,3.8%,?,i
